# Screening data as filed in PubChem.
# DAX1 inh-1 – NR0B1 (DAX1) inhibition | AID 504766 | HEK293 Gal4-DAX1 luciferase reporter, luminescence | inhibition, % at 6.75 µM | 0.99% of 340,000 active | P51843;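 active = inhibition above the mean over all tested compounds plus 3 SD, cut at about 4.2% in these data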;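 also: 0% = DAX1-transfected cells with DMSO and 100% = empty-vector control cells with DMSO; inhibition shows as a rise in luminescence from relieved DAX1 repression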
# Target sequence (P51843 207-470 limits assumed): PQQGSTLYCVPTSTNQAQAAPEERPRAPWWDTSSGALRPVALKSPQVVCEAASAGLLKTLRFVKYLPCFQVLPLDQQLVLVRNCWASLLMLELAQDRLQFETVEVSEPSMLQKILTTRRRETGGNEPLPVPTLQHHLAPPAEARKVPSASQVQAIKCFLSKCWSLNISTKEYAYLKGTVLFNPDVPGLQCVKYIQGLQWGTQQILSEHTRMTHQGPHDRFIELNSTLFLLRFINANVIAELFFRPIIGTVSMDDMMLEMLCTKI
# hgDAF12 agonist – hgDAF-12 agonism, primary luciferase screen; 1.8% of 370,000 active; HEK293 GAL4-hgDAF12 UAS-luciferase reporter, agonist luminescence; normalized to butyrate control; activation, % at 6.8 µM;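 active = activation above a cutoff set at the mean of all screened compounds plus 3 SD, cut at about 10% in these data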;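 also: 0% = DMSO wells and 100% = sodium butyrate wells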
# DAX1 inh-2 – DAX1 (NR0B1) inhibition, primary screen; HEK293T StAR-luciferase reporter, SF-1/DAX-1 repression relief; inhibition, % at 6.8 µM; 1.1% of 370,000 active; AID 652010;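 active = inhibition above the mean over all tested compounds plus 3 SD, cut at about 3.6% in these data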;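 also: 0% = DAX-1 cells with DMSO and 100% = cells lacking DAX-1 with DMSO; higher inhibition means more luminescence from relief of DAX-1 repression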
# ssDAF-12 act – activators of S. stercoralis DAF-12 nuclear receptor; HEK293 ssDAF-12/GRIP1 lit1-tk-luc reporter, luminescence; % of 3 µM dafachronic acid response; activation, % at 6.8 µM; 1% of 370,000 active; AID 652126;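 active = activation above the mean over all tested compounds plus 3 SD, cut at about 0.9% in these data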;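 also: 0% = DMSO-only wells and 100% = 3 µM delta7-dafachronic acid wells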
# hcDAF-12 act – activators of H. contortus DAF-12 nuclear receptor; HEK293 hcDAF-12 lit1-tk-luc reporter, luminescence; 0% DMSO, 100% Δ7-dafachronic acid; activation, % at 6.8 µM; 1.4% of 370,000 active; AID 652067;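 active = activation above the mean of all tested compounds plus 3 SD, cut at about 5.5% in these data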;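 also: 100% = response to 3 µM Δ7-dafachronic acid high control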
# An asterisk follows results filed as active; nt = no result given. Compounds with a hit are over-represented: about 4.1% of the library has one in this group of screens.
SMILES,DAX1 inh-1,hgDAF12 agonist,DAX1 inh-2,ssDAF-12 act,hcDAF-12 act
CCC(C)N1C(=O)S/C(=C/c2ccc(N3CCOCC3)cc2C)C1=O (stereo unspecified),2,4,-1,-2,-2
Brc1cccc(/C=N\n2cnnc2)c1,2,0,0,-2,-1
COc1ccc2[nH]c(=O)c(CNc3ccccc3C)cc2c1,2,7,1,1.4*,3
O=C(O)c1cc(S(=O)(=O)NC(Cc2c[nH]c3ccccc23)C(=O)O)ccc1Cl (stereo unspecified),1,2,0,0.9*,5.9*
O=C(Nc1ncc(Cc2ccccc2)s1)C1COc2ccccc2O1 (stereo unspecified),3,11*,4.2*,0,2
O=C(NC(Cc1c[nH]c2ccccc12)C(=O)O)c1ccccc1 (stereo unspecified),1,1,1,1.2*,3
O=C(Cc1cccs1)N/N=C/C(Cl)=C/c1ccccc1,1,12*,2,-1,3
COCCNc1cnn(-c2ccccc2)c(=O)c1Cl,4.9*,1,0,-2,2
Fc1ccccc1-c1n[nH]c(=S)n1N=Cc1cccc(OCc2ccccc2)c1,nt,0,-2,-1,-4
CC(/C=N/NC(=O)c1ccccc1F)c1ccccc1 (stereo unspecified),6.6*,11*,2,0,2
CS(=O)(=O)N1CCN(c2ccc(NC(=O)c3ccc(Br)o3)cc2)CC1,1,7,3,0,1
CCOc1ccc(C(=O)Nc2ccc(Cl)cn2)cc1Cl,2,13*,3,0,1
CCCN1CCN(CC(=O)Nc2nc3ccccc3s2)CC1,2,2,0,1.2*,6
Cc1ccc(N=Nc2cc(C)ccc2O)c(C)c1,-2,2,1,0,1
O=C(Nc1ccccc1)Nc1ccc(Cl)nc1Cl,-2,5,0,-1,1
Cc1ccc(-n2c(COc3ccccc3)nnc2SCC(=O)Nc2ccc3c(c2)OCO3)cc1,nt,-1,-2,-1,0
COc1ccccc1NC(=O)CSCC(N)=O,1,1,1,0,3
C/C(CCc1ccc2c(c1)OCO2)=N\NC(=O)c1ccccc1,0,11*,0,2.5*,2
OC(C[n+]1ccccc1)c1ccccc1 (stereo unspecified),3,-2,0,-1,-1
O=C(CN1CCCCC1CO)c1ccc(OC(F)F)cc1 (stereo unspecified),4.5*,0,0,-2,-1
Cc1ccc(NC(=O)NCc2c(C)nn(C)c2C)cc1Cl,1,13*,4.3*,-1,1
COc1ccc(-c2cc(-c3cc(OC)ccc3O)[nH]n2)cc1,3,13*,1,0,5
CC1(NC(=O)Nc2ccccc2)CCS(=O)(=O)C1 (stereo unspecified),nt,-2,0,-1,-1
CCC[C@H]1[C@@H](NC(=O)c2ccc(Cl)c(C(F)(F)F)c2)CC[C@@]23CCCN2C(=O)CCC[C@@H]13,nt,-2,nt,-2,-1
C[C@@H]1OC(C2CCCCC2)N(C)[C@H]2C[C@H]3c4[nH]c5c(-c6ccc7c(c6)OCO7)cccc5c4CCN3C[C@@H]12 (stereo partly specified),nt,3,1,-1,-1
SMILES,DAX1 inh-1,hgDAF12 agonist,DAX1 inh-2,ssDAF-12 act,hcDAF-12 act
COC(=O)c1cn[nH]c1NC(=S)Nc1ccc(C)cc1Cl,0,8,4.2*,-1,5
CCn1c(/C=C/c2ccccc2Cl)nc2ccccc2c1=O,2,2,0,-1,-1
Cn1c(=O)c(C(=O)NNC(=O)c2ccccc2F)c(O)c2ccccc21,0,3,0,0,3
C[C@@H]1C=CCCO[C@]12C(=O)N(Cc1ccccc1C(F)(F)F)c1cccc(Br)c12,nt,1,1,-1,-2
O=[N+]([O-])c1cnn(-c2nc(-c3cccs3)cc(C(F)(F)F)n2)c1,4.7*,1,0,-1,-1
CCOC(=O)c1c(C)[nH]c(C(=O)OCCOc2ccccc2C)c1C,3,11*,3,0,4
COc1cccc(N/C=C/C(=O)c2ccc(Br)cc2)c1,2,11*,4.4*,0,4
COC(=O)c1cn(CCOc2ccccc2OC)c2ccccc12,-2,-3,-1,-2,-2
C/C(=N\NC(=O)c1ccccc1)c1ccc(NC(=O)c2cccs2)cc1,0,0,1,-2,0
COc1ccc(Cc2c(-c3cccc(Cl)c3)nc3c(C)cc(Br)cn23)c(C)c1,nt,-3,-3,-1,-1
